Only some compounds are listed: those with a hit (about 7.9% of all), similar ones and a draw of the others.
NOMO-1 viab = STK33 inhibitor candidate reducing NOMO-1 cell viability. NOMO-1 AML viability, CellTiter-Glo luminescence, 72 h. inhibition, % (concentration not given with the values). hit rate 7.5% among 37,000; in the data active = inhibition above about 80%; inconclusive = no clear call, values can overlap the other calls
MITF inhib = MITF inhibition; AID 2240; TRPM1 promoter luciferase, luminescence, 24 h; inhibition, % (concentration not given with the values); hit rate 0.28% among 37,000; in the data active = inhibition above about 85%; inconclusive = no clear call, values can overlap the other calls; inactive = below about 68%;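 also: human melanocyte line stably carrying TRPM1 promoter luciferase reporter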
Shh pathway inh = blocks Sonic Hedgehog signaling; Shh-LIGHT2 Gli-luciferase reporter, 30 h; inhibition, % (concentration not given with the values); hit rate 2.1% among 22,000; AID 2313;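 active = mean inhibition across valid replicates above about 65%, limit read from the data; inconclusive = mean under the limit, yet half or more replicates past it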;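 also: pathway switched on by Shh-conditioned medium diluted 1 in 25 in low serum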
PD-1 reversal = activators reversing PD-1 mediated T-cell inhibition; primary human CD4 T cells, PD-L1 beads, CellTiter-Glo 96 h; activation, % (no concentration beside the values); 29,000 tested, under 10 active; AID 2316; call rule not given here;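 also: 0% = median vehicle wells and 100% = positive control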
The depositor's hits bear a star.

Screening Cc1ccc(-n2c(=O)c3c4c(sc3n3c(SCC(=O)c5ccc(F)cc5)nnc23)CCCC4)cc1 returned NOMO-1 viab 96* and MITF inhib -3.
`S=c1[nH][n+]2c(-c3ccccc3)cc(-c3ccccc3)nc2s1` gave NOMO-1 viab 16, MITF inhib -6 and PD-1 reversal -1.
O=C(Nc1ncnc2sc3c(c12)CCCCC3)c1ccc(F)cc1 was read as NOMO-1 viab 109*, MITF inhib 1 and PD-1 reversal -3.
Screening C[C@@H]1CN([C@@H](C)CO)C(=O)c2cccc(NC(=O)c3ccc(-c4nccs4)cc3)c2O[C@H]1CN(C)CC1CCCCC1 returned NOMO-1 viab 109*, MITF inhib 46, Shh pathway inh 17 and PD-1 reversal -3.
For CCc1ccc2c(c1)=C(c1[nH]c(=S)[nH]c1O)C(=O)N=2 the results were NOMO-1 viab 27, MITF inhib 29, Shh pathway inh -28 and PD-1 reversal 0.
Screening C[C@@H]1CN([C@H](C)CO)C(=O)c2cccc(NC(=O)CCCCCC(=O)Nc3ccccc3N)c2O[C@@H]1CN(C)C returned NOMO-1 viab 29, MITF inhib -28 and PD-1 reversal 1.
For CC(=O)Nc1ccc2oc3ccccc3c2c1 the results were NOMO-1 viab 4, MITF inhib 1 and PD-1 reversal 0.
For CCOC(=O)CSc1n[nH]c(-c2ccc(Cl)cc2)n1 the results were NOMO-1 viab 119*, MITF inhib -54 and PD-1 reversal 0.
COc1ccc(CCNC(=S)NCCc2ccccc2)cc1OC was read as NOMO-1 viab 13, MITF inhib 16, Shh pathway inh 2 and PD-1 reversal 0.
Screening O=C(Nc1ccc(I)cc1C(=O)NCc1ccco1)c1ccco1 returned NOMO-1 viab 33, MITF inhib -8 and PD-1 reversal -3.
For COc1ccc(S(=O)(=O)Nc2ccc3c(c2)C(=O)N([C@@H](C)CO)C[C@@H](C)[C@@H](CN(C)Cc2ccc(C(F)(F)F)cc2)O3)cc1 the results were NOMO-1 viab 115*, MITF inhib 53, Shh pathway inh 39 and PD-1 reversal 1.
`C[C@@H]1CN([C@H](C)CO)C(=O)c2cccc(NS(=O)(=O)c3cccs3)c2O[C@H]1CN(C)C(=O)NC1CCCCC1` gave NOMO-1 viab 13, MITF inhib -9, Shh pathway inh -2 and PD-1 reversal 1.
COC(=O)c1ccc(CSc2nc(-c3cccs3)cc(C(F)(F)F)n2)cc1 was read as NOMO-1 viab 14, MITF inhib 1, Shh pathway inh -28 and PD-1 reversal 3.
For COC(=O)c1cc(OC)c(OC)cc1NC(=O)CSc1nc(C)cc(C(F)(F)F)c1C#N the results were NOMO-1 viab -9 and MITF inhib 32.
CC(=O)OC[C@@]12C(=O)C[C@@H](C)[C@]3(C[C@@H](c4ccoc4)OC3=O)[C@H]1CC[C@H](O)[C@]21CO1 was read as NOMO-1 viab 6, MITF inhib -7, Shh pathway inh -3 and PD-1 reversal 1.
Screening C[C@H]1CN([C@@H](C)CO)C(=O)c2cc(NS(=O)(=O)c3cccs3)ccc2O[C@H]1CN(C)Cc1ccc(C(=O)Nc2ccccc2N)cc1 returned NOMO-1 viab 71, MITF inhib 18 and PD-1 reversal 0.
O=C(CSC1CC(=O)N(c2ccc(I)cc2)C1=O)Nc1cccc(F)c1 (stereo unspecified) was read as NOMO-1 viab -19, MITF inhib -7 and PD-1 reversal -1.
`COc1cc2c(cc1O)CCC1C2CC[C@@]2(C)C1CC[C@@H]2O` (stereo partly specified) gave NOMO-1 viab 97*, MITF inhib 19, Shh pathway inh 91* and PD-1 reversal -9.
`C[C@H]1CN([C@@H](C)CO)C(=O)Cc2cc(NC(=O)Nc3ccccc3)ccc2O[C@@H]1CN(C)CC1CCCCC1` gave NOMO-1 viab 101*, MITF inhib -3, Shh pathway inh -25 and PD-1 reversal 4.
Screening COC(=O)C[C@H]1C(C)(C)C(=O)[C@@H]2C[C@@]3(O)C4=CC(=O)O[C@@H](c5ccoc5)[C@]4(C)CCC3[C@@]1(C)C2=O (stereo partly specified) returned NOMO-1 viab 104*, MITF inhib -51 and Shh pathway inh 86*.
COC(=O)c1ccc(NC(=S)NC(=O)N2CCOCC2)cc1 was read as NOMO-1 viab 7, MITF inhib -5, Shh pathway inh 9 and PD-1 reversal 2.

Assay outcomes (PubChem BioAssay)
